A short description of experiment [1]: qHTS assay to identify small molecule HDAC inhibitors (AID 1259364). Also: nearly all actives have a fitted effect of over 45% in size. Also: potency is read from the fitted curve at half-maximal effect. In a few lines: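 Luminescence from a cell-permeant luminogenic class I/II HDAC substrate reports endogenous deacetylase activity in intact HCT-116 cells treated with compounds for 2 h.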
Experiment [2] in a line: qHTS assay to identify small molecule HDAC inhibitors - cell viability counter screen (AID 1259365). Also: series mostly up to about 92 µM; nearly all actives have a fitted effect of over 50% in size. In a few lines:
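HCT-116 (wild type), 1,500 cells/well, overnight 37C/5% CO2; compound in DMSO 2hr; CellTiter-Glo 30min RT; luminescence read.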

Experiment [3] in a line: qHTS assay to identify small molecule agonists of the sonic hedgehog signaling (Shh) pathway - cell viability counter screen (AID 1259366). Also: nearly all actives have a fitted effect of over 50% in size. In a few lines: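 CellTiter-Fluor fluorescence read-out, 1 hr at 37C, added after 23hr compound exposure. Cells: 3T3 Gli1-Luc, an NIH/3T3 clone with stably integrated Gli1-Luc reporter, plated 4hr before compound.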
A short description of experiment [4]: qHTS assay to identify small molecule antagonists of the sonic hedgehog signaling (Shh) pathway - cell viability counter screen (AID 1259367). Also: nearly all actives have a fitted effect of over 55% in size. In a few lines:
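NIH/3T3-derived Gli1-Luc reporter cells (2,000 per well) rested 4 hr at 37 C, then received DMSO compounds plus conditioned medium. After 23 hr of treatment, CellTiter-Fluor was added for 1 hr at 37C and fluorescence read.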

Experiment [5] in a line: qHTS assay to identify small molecule agonists of the sonic hedgehog signaling (Shh) pathway (AID 1259368; calls by dose curve;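 also: NIH/3T3-derived 3T3Gli1-Luc cells carrying a stable Gli1-driven firefly luciferase reporter; series mostly up to about 92 µM; nearly all actives have a fitted effect of over 15% in size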). In a few lines:
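3T3Gli1-Luc (NIH/3T3 clone, stable Gli1-Luc); 4 hr pre-incubation, then cpd in DMSO 24 hr, 37 C/5% CO2; luciferase reagent 30 min RT; luminescence.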

The nature of experiment [6]: qHTS assay to identify small molecule antagonists of the sonic hedgehog signaling (Shh) pathway (AID 1259369; calls by dose curve; also: nearly all actives have a fitted effect of over 45% in size). In a few lines:
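3T3Gli1-Luc, conditioned-medium-stimulated, 24hr cpd, 37C/5% CO2; Gli1-driven firefly Luc luminescence after 30min RT with luciferase reagent. Cells plated 4hr before cpd.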

Experiment [7] in a line: qHTS assay to identify small molecule agonists of the androgen receptor (AR) signaling pathway in the presence of an antagonist - cell viability counter screen (AID 1259379).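 Also: MDA-kb2 human breast cancer cells carrying an MMTV luciferase reporter; series mostly up to about 92 µM; nearly all actives have a fitted effect of over 25% in size.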 In outline: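 Cells: MDA-kb2 (MMTV-luc, AR and GR elements), 3,000/well, 5 hr settle. Added: nilutamide 3.0uM final, then compounds (15 conc.). Incubation: 16 hr, 37C, no CO2. Read-out: CellTiter-Fluor, 1 hr, fluorescence.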

The nature of experiment [8]: qHTS assay to identify small molecule agonists of the estrogen receptor beta (ER-beta) signaling pathway - cell viability counter screen (AID 1259380). Also: nearly all actives have a fitted effect of over 30% in size. In a few lines: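 HEK293T ER-beta-UAS-bla; 2% CS-FBS; 6 hr pre-plate, 16 hr cpd at 37C/5% CO2; LiveBLAzer read first, then CellTiter-Glo 30 min RT, luminescence.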
Experiment [9] can be described thus: qHTS assay to identify small molecule antagonists of the estrogen receptor beta (ER-beta) signaling pathway - cell viability counter screen (AID 1259382). Also: series mostly up to about 92 µM; nearly all actives have a fitted effect of over 55% in size. In outline:
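Cells: ER-beta-UAS-bla HEK293T, 2,000/well, 2% CS-FBS, 6 hr settle. Cpd + E2 (1nM final), 16 hr, 37C/5% CO2. Bla FRET substrate 2 hr RT, then CellTiter-Glo 30 min RT, luminescence.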

In experiment [10] the target is Thyrotropin receptor (Homo sapiens) (UniProt P16473). Kind of experiment: qHTS assay to identify small molecule antagonists of the thyroid stimulating hormone receptor (TSHR) signaling pathway (AID 1259385; calls by dose curve; also: nearly all actives have a fitted effect of over 20% in size). In a few lines:
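TSHR-HEK293 cells were plated and held 18 h at 37C/5% CO2, then given compound plus Ro20-1724 and stimulated with TSH at 1.5 ng/mL final. After 30 min at room temperature, cAMP was detected with cAMP-d2/anti-cAMP-cryptate (1 h) by fluorescence.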

The nature of experiment [11]: qHTS assay to identify small molecule agonists of the estrogen receptor alpha (ER-alpha) signaling pathway in the presence of an antagonist - cell viability counter screen (AID 1259386).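 Also: series mostly up to about 92 µM; cells exposed to compounds for 22 h at 37 °C before the viability read; nearly all actives have a fitted effect of over 30% in size.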 In a few lines:
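VM7Luc4E2, stripped-serum pre-culture 5 d; 24hr plating; +ICI-182,780 10.0nM final; cpds 15 conc, 22hr, 37C/5% CO2; CellTiter-Fluor added at 21hr, fluorescence 1hr later.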

Experiment [12] deals with Progesterone receptor (Homo sapiens) (UniProt P06401). The experiment can be described thus: qHTS assay to identify small molecule antagonists of the progesterone receptor (PR) signaling pathway (AID 1346795; active = well fitted inhibition curve with a large enough effect in the signal ratio in the repeat runs, not every such curve was filed as active; the % refers to the signal ratio). In a few lines:
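Beta-lactamase reporter, HEK293T PR-UAS-bla line; 2% charcoal-stripped FBS; 6 hr pre-incubation, 37C/5% CO2. Compound + R5020 1 nM final, 16 hr. LiveBLAzer B/G FRET substrate, 2 hr RT; fluorescence intensity read.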

A short description of experiment [13]: qHTS assay to identify small molecule antagonists of the progesterone receptor (PR) signaling pathway - cell viability counter screen (AID 1346798). Also: series mostly up to about 92 µM; nearly all actives have a fitted effect of over 50% in size. In outline: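 Luminescence readout (CellTiter-Glo, 30 min, RT) of viability in PR-UAS-bla HEK293T cells exposed to compound and R5020 agonist for 16 hr at 37C, 5% CO2; run in the same wells as the beta-lactamase reporter read.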

A short description of experiment [14]: qHTS assay to identify small molecule agonists of the progesterone receptor (PR) signaling pathway - cell viability counter screen (AID 1346799; calls by dose curve; also: nearly all actives have a fitted effect of over 45% in size). In outline:
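HEK293T PR-UAS-bla, 3,000 cells/well, 2% charcoal-stripped FBS; 6 h settle, compound 16 h at 37C/5% CO2; LiveBLAzer 2 h RT, then CellTiter-Glo 30 min RT, luminescence read.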

Experiment [15] in a line: qHTS assay to identify small molecule agonists or antagonists of the thyroid stimulating hormone receptor (TSHR) signaling pathway - wild type cell line counter screen (AID 1259384; calls by dose curve). In outline:
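Wild-type HEK293 cells were plated 18 h at 37 C/5% CO2, pin-dosed with compound plus Ro20-1724 medium, held 30 min at room temperature, then given cAMP-d2 and anti-cAMP-cryptate; fluorescence was read after 1 h. Fifteen concentrations, triplicate.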

For experiment [16], the target named is Estrogen receptor (Homo sapiens) (UniProt P03372). The experiment can be described thus: qHTS assay to identify small molecule agonists of the estrogen receptor alpha (ER-alpha) signaling pathway in the presence of an antagonist (AID 1259383; calls by dose curve; also: top concentration of the series differs between compounds; nearly all actives have a fitted effect of over 15% in size). In outline:
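VM7Luc4E2, endog. ER-alpha + 4×ERE-luc; charcoal-stripped FBS, phenol red-free, 5 d; 24hr plating; +10.0nM ICI-182,780 (final); cpds 15 conc, 22hr, 37C/5% CO2; ONE-Glo luminescence.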

The target of experiment [17] is Progesterone receptor (Homo sapiens) (UniProt P06401). Kind of experiment: qHTS assay to identify small molecule agonists of the progesterone receptor (PR) signaling pathway (AID 1346784; calls by dose curve; also: nearly all actives have a fitted effect of over 30% in size). In outline:
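HEK 293T PR-UAS-bla reporter cells, 2% charcoal-stripped FBS; 6 hr settle at 37C/5% CO2, compound (DMSO) 16 hr, LiveBLAzer B/G FRET substrate 2 hr RT, fluorescence intensity read.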

Experiment [18] has as its target Estrogen receptor beta (Homo sapiens) (UniProt Q92731). The experiment can be described thus: qHTS assay to identify small molecule agonists of the estrogen receptor beta (ER-beta) signaling pathway (AID 1259377; active = well fitted activation curve with a large enough effect in the signal ratio in the repeat runs, not every such curve was filed as active; the % refers to the signal ratio). In a few lines:
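Beta-lactamase reporter readout: fluorescence of LiveBLAzer B/G FRET substrate after 2 h at room temperature, following 16 h compound treatment of ER-beta-UAS-bla HEK293T cells at 37C in 2% charcoal-stripped FBS medium.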

For experiment [19] the target is unchanged. The experiment can be described thus: qHTS assay to identify small molecule antagonists of the estrogen receptor beta (ER-beta) signaling pathway (AID 1259378; active = well fitted inhibition curve with a large enough effect in the signal ratio in the repeat runs, not every such curve was filed as active; the % refers to the signal ratio). In a few lines: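 ER-beta-UAS-bla HEK293T (GripTite) cells in 2% charcoal-stripped FBS medium were preincubated 6 hr at 37C, dosed with compound, then stimulated with 1 nM E2 (final) for 16 hr; beta-lactamase reporter read by B/G FRET fluorescence after 2 hr substrate loading.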

In experiment [20] the target is Androgen receptor (Homo sapiens) (UniProt P10275). The experiment can be described thus: qHTS assay to identify small molecule agonists of the androgen receptor (AR) signaling pathway in the presence of an antagonist (AID 1259381; calls by dose curve; also: nearly all actives have a fitted effect of over 15% in size). In a few lines: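 MDA-kb2 cells, 3,000/well, rested 5hr at 37C/0% CO2 → nilutamide 3.0uM final or buffer → compounds, 15 conc. → 16hr at 37C → ONE-Glo, 30min RT → luminescence.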
Androgen receptor (Homo sapiens), sequence (P10275 whole entry, looked up): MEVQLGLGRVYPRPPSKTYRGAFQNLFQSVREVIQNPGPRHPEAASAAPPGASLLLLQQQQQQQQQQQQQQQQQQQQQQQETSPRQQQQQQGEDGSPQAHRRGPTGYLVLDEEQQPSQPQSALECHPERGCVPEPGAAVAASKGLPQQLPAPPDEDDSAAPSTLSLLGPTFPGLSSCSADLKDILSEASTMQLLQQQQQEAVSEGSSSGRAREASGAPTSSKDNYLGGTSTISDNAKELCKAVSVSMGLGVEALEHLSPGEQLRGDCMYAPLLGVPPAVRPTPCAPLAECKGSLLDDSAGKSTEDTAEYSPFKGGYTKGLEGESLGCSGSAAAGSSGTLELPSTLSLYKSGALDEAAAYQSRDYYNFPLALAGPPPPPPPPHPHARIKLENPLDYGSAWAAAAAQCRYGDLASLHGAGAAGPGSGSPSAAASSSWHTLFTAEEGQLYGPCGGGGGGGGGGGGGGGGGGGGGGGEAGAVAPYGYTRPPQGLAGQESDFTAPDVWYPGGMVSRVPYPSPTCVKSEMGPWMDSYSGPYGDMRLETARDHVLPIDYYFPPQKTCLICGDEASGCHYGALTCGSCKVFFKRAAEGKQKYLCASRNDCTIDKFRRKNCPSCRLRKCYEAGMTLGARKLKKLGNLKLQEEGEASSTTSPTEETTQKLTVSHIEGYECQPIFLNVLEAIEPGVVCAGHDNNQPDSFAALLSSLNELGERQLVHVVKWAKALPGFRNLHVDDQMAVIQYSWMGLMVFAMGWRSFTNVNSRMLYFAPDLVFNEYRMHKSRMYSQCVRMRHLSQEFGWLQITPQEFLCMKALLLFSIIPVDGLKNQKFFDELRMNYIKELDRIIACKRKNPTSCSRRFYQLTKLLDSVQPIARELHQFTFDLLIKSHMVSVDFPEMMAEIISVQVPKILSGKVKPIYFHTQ

SMILES strings stand for the structures. Values without a mark were called inactive. Records with an inconclusive call do not appear. The source made the active and inactive calls. Unless noted, calls follow the shape of the dose curve; as a rule, active = well fitted curve in the direction sought with a large enough effect in the repeat runs; inconclusive = weak or mixed curves; inactive = no such curve, though single readings can be large; an effect the other way counts as inactive or inconclusive.

Estrogen receptor beta (Homo sapiens), sequence (Q92731 whole entry, looked up): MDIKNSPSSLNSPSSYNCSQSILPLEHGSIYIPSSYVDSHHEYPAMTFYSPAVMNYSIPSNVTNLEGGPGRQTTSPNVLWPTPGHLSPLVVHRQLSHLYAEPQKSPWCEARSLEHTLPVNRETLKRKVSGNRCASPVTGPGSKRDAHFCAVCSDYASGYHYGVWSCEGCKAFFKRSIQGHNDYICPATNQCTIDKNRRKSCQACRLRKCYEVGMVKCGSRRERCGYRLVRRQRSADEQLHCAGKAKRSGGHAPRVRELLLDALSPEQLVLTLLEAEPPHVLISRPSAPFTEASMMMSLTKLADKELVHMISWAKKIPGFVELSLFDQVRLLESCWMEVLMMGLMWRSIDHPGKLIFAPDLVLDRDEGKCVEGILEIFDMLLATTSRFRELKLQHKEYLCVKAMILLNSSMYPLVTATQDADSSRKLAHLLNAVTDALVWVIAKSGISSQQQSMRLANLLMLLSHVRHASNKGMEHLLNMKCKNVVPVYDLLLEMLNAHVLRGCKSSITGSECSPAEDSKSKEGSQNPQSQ
Estrogen receptor (Homo sapiens), sequence (P03372 whole entry, looked up): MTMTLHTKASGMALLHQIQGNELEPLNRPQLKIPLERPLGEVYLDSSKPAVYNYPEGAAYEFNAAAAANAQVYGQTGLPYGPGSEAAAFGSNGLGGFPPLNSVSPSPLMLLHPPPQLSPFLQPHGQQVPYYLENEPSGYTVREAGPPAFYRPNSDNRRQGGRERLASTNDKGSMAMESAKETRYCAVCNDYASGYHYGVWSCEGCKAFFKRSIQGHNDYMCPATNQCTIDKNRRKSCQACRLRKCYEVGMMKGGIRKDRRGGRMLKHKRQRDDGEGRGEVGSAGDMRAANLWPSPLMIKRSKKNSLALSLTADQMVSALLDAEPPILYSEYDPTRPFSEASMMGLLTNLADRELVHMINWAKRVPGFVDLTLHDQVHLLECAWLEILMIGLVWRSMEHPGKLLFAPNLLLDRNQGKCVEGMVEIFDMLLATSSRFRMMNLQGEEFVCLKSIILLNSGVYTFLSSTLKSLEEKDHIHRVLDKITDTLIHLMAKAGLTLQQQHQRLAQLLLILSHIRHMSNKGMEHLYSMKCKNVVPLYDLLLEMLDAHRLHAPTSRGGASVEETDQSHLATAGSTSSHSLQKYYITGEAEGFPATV
Progesterone receptor (Homo sapiens), sequence (P06401 whole entry, looked up): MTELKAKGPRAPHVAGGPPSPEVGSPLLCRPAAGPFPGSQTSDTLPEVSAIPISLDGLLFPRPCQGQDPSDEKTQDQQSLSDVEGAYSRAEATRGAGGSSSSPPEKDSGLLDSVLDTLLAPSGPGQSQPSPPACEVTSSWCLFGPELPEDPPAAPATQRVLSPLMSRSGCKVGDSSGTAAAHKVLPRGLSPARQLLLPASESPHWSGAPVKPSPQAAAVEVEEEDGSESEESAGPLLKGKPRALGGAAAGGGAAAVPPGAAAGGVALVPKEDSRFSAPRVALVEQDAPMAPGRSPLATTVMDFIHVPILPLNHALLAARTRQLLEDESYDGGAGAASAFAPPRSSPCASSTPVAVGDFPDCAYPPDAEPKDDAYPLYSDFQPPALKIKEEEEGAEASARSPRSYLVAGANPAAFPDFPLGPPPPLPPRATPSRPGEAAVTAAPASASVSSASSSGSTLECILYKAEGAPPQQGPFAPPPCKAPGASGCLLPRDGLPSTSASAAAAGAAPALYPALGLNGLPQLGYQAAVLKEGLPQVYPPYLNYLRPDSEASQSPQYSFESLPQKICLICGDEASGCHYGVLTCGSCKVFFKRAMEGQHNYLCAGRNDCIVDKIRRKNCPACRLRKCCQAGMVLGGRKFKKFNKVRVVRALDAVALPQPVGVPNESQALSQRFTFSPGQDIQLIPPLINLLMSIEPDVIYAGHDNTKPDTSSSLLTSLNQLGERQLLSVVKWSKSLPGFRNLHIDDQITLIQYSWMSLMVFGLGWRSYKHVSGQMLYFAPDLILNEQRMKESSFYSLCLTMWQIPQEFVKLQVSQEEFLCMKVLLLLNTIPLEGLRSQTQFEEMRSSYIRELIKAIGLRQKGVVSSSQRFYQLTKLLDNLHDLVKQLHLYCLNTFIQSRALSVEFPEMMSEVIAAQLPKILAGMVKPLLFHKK
Thyrotropin receptor (Homo sapiens), sequence (P16473 whole entry, looked up): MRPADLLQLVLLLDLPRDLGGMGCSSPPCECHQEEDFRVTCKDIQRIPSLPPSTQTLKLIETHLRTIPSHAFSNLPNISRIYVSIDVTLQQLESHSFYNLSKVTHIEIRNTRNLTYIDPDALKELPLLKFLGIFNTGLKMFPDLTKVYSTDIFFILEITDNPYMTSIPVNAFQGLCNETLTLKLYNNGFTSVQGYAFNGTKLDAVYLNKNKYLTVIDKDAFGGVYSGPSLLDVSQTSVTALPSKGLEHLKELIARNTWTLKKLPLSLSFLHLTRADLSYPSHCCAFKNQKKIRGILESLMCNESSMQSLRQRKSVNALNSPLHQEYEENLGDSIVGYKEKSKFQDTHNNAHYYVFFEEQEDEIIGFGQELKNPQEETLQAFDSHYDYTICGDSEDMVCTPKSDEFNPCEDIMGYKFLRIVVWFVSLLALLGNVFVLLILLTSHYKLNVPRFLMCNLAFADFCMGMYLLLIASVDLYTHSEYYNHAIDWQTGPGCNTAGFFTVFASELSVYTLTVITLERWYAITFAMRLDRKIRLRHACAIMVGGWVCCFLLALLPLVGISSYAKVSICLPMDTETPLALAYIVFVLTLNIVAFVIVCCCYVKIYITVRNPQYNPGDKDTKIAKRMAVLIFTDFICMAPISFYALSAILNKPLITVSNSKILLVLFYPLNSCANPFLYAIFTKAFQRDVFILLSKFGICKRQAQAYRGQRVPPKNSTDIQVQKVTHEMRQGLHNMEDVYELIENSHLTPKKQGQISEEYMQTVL

As for `O=C(O)CONC(=O)c1ccccc1`, the Potency result in experiment [1], in [6] and in experiment [12] was “inactive” each time. Further, the compound was classed as inactive in experiment [2], in [3], in experiment [4], in experiment [5], in experiment [7] and in [8]. For the same compound, the call in experiment [9], in experiment [10], in experiment [11], in [13] and in [14] was inactive.
As for `OCC(O)CN1CCN(c2ccccc2)CC1` (stereo not drawn), the Potency entry in experiment [1], in experiment [6] and in experiment [12] was “inactive” in each case. Further, the outcome in experiment [2], in experiment [3], in experiment [4], in [5], in experiment [7] and in experiment [8] was inactive. Further, the result in experiment [9], in experiment [15], in experiment [10], in [13] and in [14] was inactive.
In the case of `CC(=O)Nc1ccc(OC(=O)c2ccccc2OC(C)=O)cc1`, the Potency in experiment [1] was 23.7 µM (active). Further, the call in [2], in [3], in [4], in [5], in experiment [7] and in experiment [8] was inactive. For the same compound, the result in [9], in experiment [15], in experiment [10], in [11], in [13] and in experiment [14] was inactive. In addition, the Potency result in experiment [16], in experiment [17] and in [12] was “inactive” throughout.
Regarding `Cc1ccc(C(C)NC(=O)[C@@H](NC(=O)OC(C)C)C(C)C)cc1` (stereo partly drawn), the Potency entry in experiment [1], in experiment [6], in experiment [17] and in [12] was “inactive” each time. For the same compound, the compound was classed as inactive in experiment [2], in [3], in experiment [4], in experiment [5], in [7] and in experiment [8]. In addition, the compound was classed as inactive in experiment [9], in experiment [15], in experiment [10], in experiment [11], in experiment [13] and in experiment [14].
For `OCC1CCC(CO)CC1` (stereo not drawn), the Potency result in experiment [1], in [6], in [18], in [19], in experiment [16] and in experiment [17] was “inactive” in each case. In experiment [12], the Potency entry was “inactive”. Also, the result in experiment [2], in experiment [3], in [7], in [8], in [20] and in [9] was inactive. For the same compound, the result in [15], in experiment [11] and in [14] was inactive.
Regarding `CN(C)CC/C=C1/c2ccccc2COc2ccc(CC(=O)O)cc21`, the Potency entry in experiment [1], in [19], in [17] and in experiment [12] was “inactive” in each case. In addition, the result in experiment [2], in [3], in experiment [5], in [7], in [8] and in [9] was inactive. Moreover, the outcome in experiment [15], in [10], in experiment [11], in experiment [13] and in experiment [14] was inactive.
Turning to `CC1=C(C(=O)O)N2C(=O)[C@@H](NC(=O)[C@H](N)c3ccccc3)[C@H]2SC1`, the Potency entry in [1], in experiment [6], in [19], in [16] and in [12] was “inactive” each time. Further, the compound was called inactive in [2], in [3], in experiment [4], in experiment [7], in experiment [9] and in [11]. For the same compound, the outcome in experiment [13] was inactive.

(Values after PubChem BioAssay (Tox21).)
